High-throughput results from PubChem BioAssay.
HttQ103 aggreg – reduces HttQ103-GFP aggregates in PC12 cells; PC12 HttQ103-GFP aggregates, Acumen cytometry, 40 h; Potency, µM (doses to about 46.1 µM), usual class: inhibitors; 220,000 tested, 1.1% active; AID 1688; also: nearly all actives have a fitted effect of over 60% in size
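Multiplexed with ATP-based cell death, this channel scores GFP aggregates in PC12 cells expressing inducible HTTex1-Q103-GFP. Induction used 100 nM tebufenozide; compounds were tested in concentration series.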
RGS12 GoLoco inh – blocks human Gai1 binding to RGS12 GoLoco peptide, red readout; P63096; Gai1:RGS12 GoLoco peptide FP, rhodamine, 10 min; Potency, µM (top dose mostly 61.6 µM), actives largely listed as inhibitors; 230,000 tested, 0.44% active; active = well fitted inhibition curve with a large enough effect, not every such curve was filed as active; inactive = no such curve, though single readings can be large or run the other way; also: nearly all actives have a fitted effect of over 30% in size
Target sequence (P63096 whole entry, looked up): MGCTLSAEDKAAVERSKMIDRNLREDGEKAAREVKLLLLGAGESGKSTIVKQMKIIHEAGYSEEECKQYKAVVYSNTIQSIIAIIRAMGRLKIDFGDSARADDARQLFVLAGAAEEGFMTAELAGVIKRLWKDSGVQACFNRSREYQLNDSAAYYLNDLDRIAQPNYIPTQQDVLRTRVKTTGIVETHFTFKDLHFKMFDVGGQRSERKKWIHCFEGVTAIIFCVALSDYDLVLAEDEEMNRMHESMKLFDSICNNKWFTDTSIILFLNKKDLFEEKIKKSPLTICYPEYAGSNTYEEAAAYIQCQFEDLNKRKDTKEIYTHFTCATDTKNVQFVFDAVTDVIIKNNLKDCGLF
Coupling enz – inhibits coupling enzyme system, counter-screen for aldolase hits. coupling enzyme system counterscreen, AmpLite Red fluorescence. activity change, negative = inhibition, % at 58.2 µM, hits read low. 290,000 tested, 0.67% active; in the data active = activity change below about -30%
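Activity here indicates interference with the coupling reaction, not aldolase inhibition. Compounds at 57.5 uM final met coupling enzymes for 10 min at RT; substrate and AmpLite Red detection followed, with a 525/598 nm fluorescence read after 20 min.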
VDR inh – inhibitors of human vitamin D receptor; AID 504847; Potency, µM, usual class: inhibitors; 400,000 tested, 0.93% active; P11473; VDR-SRC2-3 peptide fluorescence polarization, 2 h
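Measured by FP: displacement of SRC2-3 coactivator peptide from VDR by library compounds, following a two-hour ambient incubation.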
JMJD2E inh – inhibitors of human JMJD2E histone demethylase; B2RXH2; JMJD2E catalytic domain, FDH-coupled NADH fluorescence (FDH is formaldehyde dehydrogenase); Potency, µM (series often up to 57.1 µM), most hits filed as inhibitors; 230,000 tested, 1.6% active; AID 2147; active = well fitted inhibition curve with a large enough effect, not every such curve was filed as active; inconclusive = small, poorly fitted or top-dose-only effect, or another doubt; inactive = no such curve, though single readings can be large or run the other way; also: nearly all actives have a fitted effect of over 50% in size
Target sequence (B2RXH2 1-337 limits assumed): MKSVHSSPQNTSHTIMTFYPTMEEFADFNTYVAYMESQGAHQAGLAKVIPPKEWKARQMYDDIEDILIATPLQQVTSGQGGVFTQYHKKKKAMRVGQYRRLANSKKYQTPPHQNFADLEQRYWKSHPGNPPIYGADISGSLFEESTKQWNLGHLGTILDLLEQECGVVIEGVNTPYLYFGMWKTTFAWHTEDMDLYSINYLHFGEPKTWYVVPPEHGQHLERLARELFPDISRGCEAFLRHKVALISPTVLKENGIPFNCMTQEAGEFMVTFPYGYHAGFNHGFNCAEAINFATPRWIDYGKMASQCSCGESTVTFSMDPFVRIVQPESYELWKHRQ
HTT ATP protect – protects HTT-Q103 PC12 cells, measured by ATP | PC12 HTT-Q103 induced, cytoprotection, ATP luminescence, 40 h | Potency, µM (series often up to 56.4 µM), usual class: activators | 230,000 tested, 0.14% active; also: nearly all actives have a fitted effect of over 45% in size
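Compounds were screened for protection of PC12 cells against cell death after tebufenozide induction (100 nM final) of mutant Huntingtin exon 1 (Q103) fused to GFP.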
VDR confirm – confirmation of human vitamin D receptor inhibitors; shares compounds with VDR inh; VDR-coactivator inhibition assay, qHTS confirmation; Potency, µM, actives largely listed as inhibitors; 840 tested, 89% active
VDR FP – blocks human VDR-coactivator binding in fluorescein assay | 840 tested, 48% active | AID 602200 | VDR-coactivator binding, fluorescein fluorescence polarization | Potency, µM (titrated, usually from 57.1 µM), usual class: inhibitors | shares compounds with VDR inh
VDR bla reporter – inhibits human VDR in beta-lactamase reporter cells. Potency, µM (doses to about 46.1 µM), actives largely listed as inhibitors. 840 tested, 23% active. VDR beta-lactamase reporter cells, FRET ratio; cells co-treated with VDR agonist LG190178. shares compounds with VDR inh
VDR viability – cytotoxic in counter-screen for VDR inhibitors. shares compounds with VDR inh. cytotoxicity counter-screen, cell viability, qHTS. Potency, µM (highest dose often 48.3 µM), actives largely listed as cytotoxic. 840 tested, 18% active. AID 602204; also: nearly all actives have a fitted effect of over 75% in size
Large screens that a line does not name were inactive (follow-up assays come after a bar, where shown). An excerpt weighted towards active compounds, which were near 2.3% of everything screened. Unless noted, calls follow the shape of the dose curve; as a rule, active = well fitted curve in the direction sought with a large enough effect; inconclusive = small, poorly fitted or top-dose-only effect, or another doubt; inactive = no such curve, though single readings can be large; an effect the other way counts as inactive or inconclusive.

c1ccc(OP(Oc2ccccc2)Oc2ccccc2)cc1	none (no result: HttQ103 aggreg, Coupling enz, VDR inh, JMJD2E inh)
CCOc1ccc(/C=C2/C(=O)NC(=O)N(CCc3ccc(F)cc3)C2=O)cc1	VDR inh 79µM | VDR confirm inconclusive | VDR FP 18µM | VDR bla reporter inactive | VDR viability inconclusive
O=C1NC(=S)NC(=O)C1=Cc1ccc(Br)s1	VDR inh 22µM (no result: HttQ103 aggreg, RGS12 GoLoco inh, JMJD2E inh, HTT ATP protect) | VDR confirm 4.2 | VDR FP inconclusive | VDR bla reporter inconclusive | VDR viability inconclusive
CN(C)c1ccc(C=C2C(=O)NC(=S)NC2=O)cc1[N+](=O)[O-]	VDR inh 22µM, JMJD2E inh inconclusive | VDR confirm 13 | VDR FP 10µM | VDR bla reporter inactive | VDR viability inactive
CCN1C(=O)C(=Cc2ccc(C)s2)C(=O)N(CC)C1=S	VDR inh inconclusive (no result: HTT ATP protect)
Cc1ccc2c(c1)NP(=S)(Oc1ccccc1)N2 (stereo not drawn)	none (no result: HttQ103 aggreg, RGS12 GoLoco inh, Coupling enz, JMJD2E inh, HTT ATP protect)
CN1C(=O)C(=Cc2ccc(N3CCCCCC3)o2)C(=O)N(C)C1=S	none
CN(C)c1ccc(N)cc1	none (no result: HttQ103 aggreg, Coupling enz, VDR inh, JMJD2E inh)
NS(=O)(=O)c1ccc(-c2ccc(C=C3C(=O)NC(=O)NC3=O)o2)cc1	VDR inh 45µM (no result: HttQ103 aggreg, RGS12 GoLoco inh, JMJD2E inh, HTT ATP protect) | VDR confirm inconclusive | VDR FP inconclusive | VDR bla reporter inactive | VDR viability inactive
O=[N+]([O-])c1ccc(N2CC2)c([N+](=O)[O-])c1	none (no result: HttQ103 aggreg, RGS12 GoLoco inh, Coupling enz, JMJD2E inh, HTT ATP protect)
CC(C)C[C@H](NC(=O)[C@H](Cc1ccccc1)NC(=O)CNC(=O)[C@@H](NC(=O)[C@@H](N)Cc1ccc(O)cc1)[C@H](C)O)C(=O)N[C@H](C(=O)O)[C@H](C)O	none (no result: HttQ103 aggreg, Coupling enz, JMJD2E inh)
O=[N+]([O-])c1ccc(Sc2nc3ccccc3o2)c([N+](=O)[O-])c1	VDR inh 25µM | VDR confirm 19 | VDR FP 14µM | VDR bla reporter inconclusive | VDR viability inconclusive
CN(C)CCCc1cccnc1	none (no result: HttQ103 aggreg, Coupling enz, VDR inh, JMJD2E inh)
CC(C)Nc1ccc(Nc2ccccc2)cc1	VDR inh 40µM (no result: Coupling enz, JMJD2E inh) | VDR confirm inconclusive | VDR FP 7.1µM | VDR bla reporter inconclusive | VDR viability inconclusive
C[C@@H](C1CC[C@@]2(O)C3=CC(=O)[C@@H]4C[C@@H](O)[C@@H](O)C[C@]4(C)[C@H]3CC[C@]12C)[C@H](O)CCC(C)(C)O (stereo partly drawn)	none (no result: HttQ103 aggreg, RGS12 GoLoco inh, JMJD2E inh, HTT ATP protect)
COc1ccc(-n2c(O)c(/C=C3\C=Nc4ccc(Br)cc43)c(=O)[nH]c2=O)c(OC)c1	VDR inh 50µM (no result: HttQ103 aggreg, RGS12 GoLoco inh, JMJD2E inh, HTT ATP protect) | VDR confirm 17 | VDR FP inconclusive | VDR bla reporter inconclusive | VDR viability inconclusive
Nc1nc(Sc2ccc([N+](=O)[O-])c3nonc23)c2[nH]cnc2n1	RGS12 GoLoco inh 1.6µM, VDR inh 14µM (no result: HttQ103 aggreg, Coupling enz, JMJD2E inh) | VDR confirm 3.4 | VDR FP inconclusive | VDR bla reporter inconclusive | VDR viability 11µM
NC(=O)O	none (no result: HttQ103 aggreg, RGS12 GoLoco inh, JMJD2E inh, HTT ATP protect)
C[C@H]1CC[C@@H]2[C@@H](C)[C@H]3C(C[C@H]4C5CC[C@H]6C[C@@H](O)CC[C@]6(C)C5CC[C@]34C)N2C1 (stereo partly drawn)	none (no result: HttQ103 aggreg, RGS12 GoLoco inh, JMJD2E inh, HTT ATP protect)
Cc1ccc(OP2(=O)Nc3cc(C)c(C)cc3S2)cc1 (stereo not drawn)	VDR inh 7.9µM (no result: HttQ103 aggreg, RGS12 GoLoco inh, Coupling enz, JMJD2E inh, HTT ATP protect) | VDR confirm 6.7 | VDR FP inconclusive | VDR bla reporter inactive | VDR viability inactive
COc1cc(/C=C2\C(=O)NC(=O)N(CCc3ccc(F)cc3)C2=O)ccc1O	VDR inh inconclusive
O=C(O)c1ccccc1-c1ccc(C=C2C(=O)N(c3ccccc3)C(=S)N(c3ccccc3)C2=O)o1	VDR inh 16µM (no result: HttQ103 aggreg, RGS12 GoLoco inh, JMJD2E inh, HTT ATP protect) | VDR confirm 3.8 | VDR FP inconclusive | VDR bla reporter inactive | VDR viability inactive
O=C1NC(=O)C(=Cc2ccc(-c3cc(Cl)ccc3[N+](=O)[O-])o2)C(=O)N1	VDR inh 79µM | VDR confirm 3.4 | VDR FP inactive | VDR bla reporter inconclusive | VDR viability inconclusive
COc1ccc(C(=O)/C=C2/C(=O)Nc3ccccc32)c(OC)c1	VDR inh 35µM (no result: HttQ103 aggreg, RGS12 GoLoco inh, JMJD2E inh, HTT ATP protect) | VDR confirm 21 | VDR FP inconclusive | VDR bla reporter inconclusive | VDR viability 13µM
COc1cc(OC)c(/C=C2\C(=O)Nc3ccccc32)c(OC)c1	none (no result: HttQ103 aggreg, RGS12 GoLoco inh, Coupling enz, JMJD2E inh, HTT ATP protect)
NCC[C@H](NC(=O)[C@@H](N)CCCN=C(N)N[N+](=O)[O-])C(N)=O	none (no result: HttQ103 aggreg, RGS12 GoLoco inh, JMJD2E inh, HTT ATP protect)
CN(C)c1ccc(C=C2C(=O)NC(=O)NC2=O)cc1[N+](=O)[O-]	none
